From PubChem
A selection: hits, their analogues and other compounds. The true share with any hit is near 4.1%.
TROY signal inh – TROY signaling inhibition. Q293 LMP1-TROYcd NF-kB luciferase reporter, 4 h. actives 0.98% (n = 360,000). inhibition, % at 10 µM. AID 1347056;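 active = compounds whose plate-normalised and pattern-corrected inhibition of the luciferase reporter signal at the single screening dose is 50% or more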
TWEAK Fn14 block – TWEAK-Fn14 signaling inhibition; actives 2% (n = 360,000); TWEAK-stimulated Fn14 reporter cells, luciferase luminescence, 8 h; inhibition, % at 10 µM; in the data active = inhibition above about 50%
Peg3 promoter – Peg3 promoter activity inhibition | HeLa PEG-Prom luciferase reporter, luminescence, overnight | inhibition, % at 20 µM | actives 1.7% (n = 360,000) | AID 588405;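 active = inhibition of at least 50% at 20 µM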
Shn3 inh set2 – Schnurri-3 reporter inhibition in Clone20 osteoblasts. Clone20 osteoblast Shn3 3'UTR firefly luciferase, 24 h. inhibition, % at 12.5 µM. actives 0.52% (n = 360,000). AID 588674;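 active = mean inhibition of at least 75% with every replicate also reaching 75%; inconclusive = mean inhibition at least 75% but some replicate below; inactive = mean inhibition below 75%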;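 note: 0% = median of neutral control wells and 100% = pilot-screen positive control compound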
TRPM1 prom inh – inhibitors of MITF-driven TRPM1 promoter in melanoma cells; SK-MEL-5 TRPM1 promoter luciferase, 24 h; inhibition, % at 12.5 µM; actives 0.83% (n = 330,000);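 active = mean inhibition across replicates of 60% or more, whatever share of single replicates reaches that level; inconclusive = some that reach 60%, reason not given; inactive = mean inhibition across replicates below 60%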
LMP1 NFkB inh – reduces LMP1-driven NF-kappaB luciferase signal; LMP1-induced NF-kappaB luciferase reporter cells, luminescence; inhibition, % at 12.5 µM; actives 0.69% (n = 350,000); in the data active = inhibition above about 41%; inconclusive = no clear call, values can overlap the other calls;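 note: 0% = neutral control wells and 100% = reference inhibitor control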
* marks the source's active call; other numbers are inactive results; ? = inconclusive; . = no result shown; ! = not active in a repeat.

SMILES	TROY signal inh	TWEAK Fn14 block	Peg3 promoter	Shn3 inh set2	TRPM1 prom inh	LMP1 NFkB inh
c1ccc(COc2ncnc3c2ncn3CCCNC2CCN(Cc3ccccc3)CC2)cc1	-15.8	-27.4	61.4*	0.8	.	-35.0
COc1ccc(C(=O)C(CCCCC(CN(C)C)C(=O)c2ccc(OC)cc2)CN(C)C)cc1 (centres undefined)	21.2	-30.1	45.9	-28.4	50.5	-30.0
O=c1oc2ccccc2c2c1nnn2CCO	-6.7	7.7	-1.5	6.4	-4.2	-2.4
COc1ccccc1N1CC=C(c2cccc([N+](=O)[O-])c2)NC1=O	-21.3	-14.4	-0.4	11.0	3.1	8.1
CN1/C(=C\C=N\O)C(C)(C)c2ccccc21	-0.2	-4.4	5.7	-4.5	-10.1	28.0
CC(C(=O)N1CCN(C(=O)c2ccco2)CC1)N1C(=O)NC2(CCCCC2C)C1=O (centres undefined)	-12.0	18.6	8.3	-12.8	-0.7	0.0
CC1(C)CC(NC(=O)C2CCN(S(=O)(=O)c3ccc(F)cc3)CC2)CC(C)(C)N1	7.9	-0.1	0.3	-11.4	-4.6	-12.4
CC(C)(C)NC(=O)c1nn(Cc2ccccc2)c(=O)c2ccccc12	-14.1	11.2	10.1	-3.1	-18.3	-3.6
Cn1cc(C=O)c(-c2ccc3c(c2)OCCCO3)n1	25.0	70.9*	-115.1	-67.3	-45.5	-11.5
COc1ccc(S(=O)(=O)c2cnc3ccccc3n2)cc1	-0.7	42.0	21.6	30.8	10.2	2.4
CC(=O)OCC(=O)[C@@]1(O)CC[C@H]2[C@@H]3CCC4=CC(=O)CC[C@]4(C)[C@H]3C(=O)C[C@@]21C	-2.4	-2.5	-6.4	88.3*	-2.6	-1.9
OC1C(O)C(O)C(O)C(O)C1O (centres undefined)	1.2	-8.9	-1.7	4.0	8.6	90.8*!
CCOC(=O)/C=C/C(=O)Nc1ccccc1-c1ccccc1NC(=O)/C=C/C(=O)OCC	-52.3	57.5*	69.7*	64.4	13.5	-33.2
COc1ccc(OCCC(=O)OCC(=O)Nc2ccc(Br)cc2)cc1	16.2	-14.3	-1.5	0.6	3.7	1.5
CCCc1nc2c(C)cc(Br)cn2c1Cc1cccc(F)c1	28.0	13.4	-86.8	-10.6	.	.
COc1ccc(C(=O)NCCn2cc(SCC(=O)NCC3CCCO3)c3ccccc32)cc1 (centres undefined)	59.2*	84.5*	-45.9	-20.7	-3.1	-6.1
Brc1ccc(-c2csc(N3CCCCCC3)n2)cc1	-15.4	-8.1	-167.5	-3.7	-33.3	46.3*
NC(c1csc(Nc2nncc3ccccc23)n1)C1CCCCC1 (centres undefined)	8.8	19.7	113.0*	12.5	.	.
CCCNC(=O)C1Cc2cc(S(=O)(=O)N3CCCC3)ccc2N1C(C)=O (centres undefined)	3.5	6.8	-1.0	-16.6	2.4	-3.4
Cc1onc(-c2ccccc2Cl)c1C(=O)NNC(=O)c1ccccc1F	-9.2	39.9	-5.3	-9.2	-13.1	-2.6
COc1ccc(-c2cn[nH]c2-c2ccc(OC)cc2O)cc1	43.2	78.3*	28.3	20.8	6.2	32.4
Cc1ccc([N+](=O)[O-])cc1NC(=O)Nc1cccc(F)c1	42.1	14.6	38.5	?	17.4	17.3
O=C1/C(=C\c2cccnc2)CCc2ccccc21	.	92.4*	-20.0	2.9	-12.0	-2.8
NC(=S)NN=C1c2ccccc2-c2c(F)c(F)c(F)c(F)c21	6.7	-1.0	96.5*	-2.5	14.9	-2.5
O=C1ON=C(c2ccccc2[N+](=O)[O-])/C1=C/c1cccc([N+](=O)[O-])c1O	5.6	14.0	-2.3	4.9	5.4	71.3*
SMILES	TROY signal inh	TWEAK Fn14 block	Peg3 promoter	Shn3 inh set2	TRPM1 prom inh	LMP1 NFkB inh
CCN(Cc1ccc(OC)c(F)c1)C(=O)C1CCCO1 (centres undefined)	-14.6	33.4	20.4	5.6	3.7	0.4
N#Cc1c(-c2cccs2)nc(SCc2ccc(Cl)cc2)[nH]c1=O	74.0*	13.9	25.4	28.1	18.8	-11.1
CC(=O)Nc1ccc(Nc2nc3ccccc3n3cnnc23)cc1	-1.7	-3.4	-1.4	-7.2	-7.3	1.9
CSc1nsc(SCC(=O)Nc2ccccc2C(N)=O)n1	-26.7	22.5	-48.0	-19.1	3.3	-0.3
Cc1c(Cl)sn(-c2ccc(Cl)cc2)c1=O	-9.2	-8.3	107.6*	90.7*	97.0*	10.9
COc1ccccc1N1CCN(Cc2ccc(OC)c(OC)c2OC)CC1	5.5	-16.8	2.0	19.2	-1.8	4.5
Cc1ccc(C)c(C(=O)CN2Cc3ccccc3C2=O)c1	-43.4	0.9	-53.5	-29.4	-217.3	-12.0
Cc1cc(N2CCC(C)CC2)n2ncc(-c3ccccc3)c2n1	83.8*	83.5*	-174.6	-9.9	-8.2	-1.4
COC(=O)c1cc(S(=O)(=O)Nc2cccc(OC)c2)cn1C	19.4	11.1	51.8*	1.0	11.9	-12.7
Cc1cccc(C(=O)Nc2ccc(C(=O)/C=C/c3cccnc3)cc2)c1	-75.6	0.4	109.3*	96.9*	26.8	27.1
O=C(Nc1nnc([C@@H]2C[C@H](O)[C@@H](CO)O2)s1)c1cccc(Cl)c1	-36.1	10.1	-13.0	4.3	.	.
O=C(O)CSc1nc2c(cnn2-c2ccccc2)c(=O)n1-c1ccc(Br)cc1	-6.0	-9.1	-2.6	7.6	-20.2	-6.8
CCC(CC)CC1CN2CCc3cc(OC)c(OC)cc3C2CC1(O)CC (centres undefined)	16.8	-8.1	-6.8	85.3*	.	3.3
CC(=O)c1ccc(NC(=O)c2noc3c2CCC3)cc1	54.0*	94.5*	28.1	39.6	55.7	65.1*
C=CCOc1ccccc1CNc1ccc2c(c1)OCCO2	85.0*	90.7*	-3.3	35.1	31.5	20.3
CC(C)(O)C#Cc1ccc([C@@H]2C[C@H]3CN(c4ccccc4)C(=O)[C@]34CCCN24)s1	1.7	19.4	102.8*	95.2*	45.0	54.3*
COc1ccccc1C=NN=C(NN=Cc1ccccc1OC)NN=Cc1ccccc1OC	55.7*	100.6*	3.1	42.6	87.8*	37.2
CC(C)(C)NC(=S)Nc1ccc(Nc2ccccc2)cc1	-61.5	55.8*	-47.6	15.8	-9.4	2.7
Cn1c(=O)[nH]c(NC2CCCCC2)c(N=O)c1=O	0.6	7.2	4.6	-0.1	-8.8	-9.2
CC(C)N1CCc2c(sc(NC(=O)c3ccc(S(=O)(=O)N4CCc5ccccc54)cc3)c2C(N)=O)C1	7.7	16.5	97.7*	18.5	3.0	-11.1
CCOC(=O)CC(NC(=O)CCc1c(C)nc2ncnn2c1C)c1ccc(C)cc1 (centres undefined)	4.2	-9.6	1.7	-4.9	3.8	-12.5
Cc1[nH]c2c(C)cccc2c1CCNC(=O)c1ccc2c(c1[N+](=O)[O-])C(=O)c1ccccc1C2=O	-9.8	20.2	102.5*	-1.9	9.9	15.9
Cc1ccc(SCC(=O)Nc2ccc(-c3nc4ccccc4[nH]3)cc2)cc1	-26.1	-16.5	-21.3	56.5	11.6	-33.2
